# Compound activity (PubChem BioAssay)
# HT1080-NT tox: kills 2HG-producing HT-1080-NT fibrosarcoma cells; HT-1080-NT fibrosarcoma viability, CellTiter-Glo ATP luminescence, 48 h; Potency, µM (top dose mostly 46.1 µM), without a hit: at the top dose activity, negative = less viability, usual class: cytotoxic; 360,000 compounds, 1.6% hits;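 note: NT is the 2HG producing partner of a matched IDH1 knockdown line; 0% = DMSO-treated cells and -100% = media-only wells without cells; nearly all actives have a fitted effect of over 55% in size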
#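 Viability of the 2HG-overproducing fibrosarcoma line after 48 hours of compound exposure at 37 degrees C was determined by luminescence with CellTiter-Glo, and concentration-effect curves were then fitted and categorized.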
# HT1080 IDH1KD tx: toxicity to HT-1080 IDH1 knockdown cells (counter line); 360,000 compounds, 2% hits; Potency, µM (highest dose often 46.1 µM), for inactives: at the highest dose activity, negative = toxicity, actives largely listed as cytotoxic; HT-1080 IDH1 knockdown viability, ATP luminescence, 48 h; AID 686971;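 note: 0% = DMSO wells and -100% = cell-free medium wells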
#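 Viability of IDH1-knockdown HT-1080 fibrosarcoma cells was assessed by CellTiter-Glo after 48 h at 37 °C with titrated compound; concentration-effect curves were classified by fit quality and response size.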
# TDP1 cell CPT: DT40-hTDP1 cell growth loss with CPT; Potency, µM (series often up to 46.2 µM), without a hit: at the top dose activity change, negative = growth inhibition, actives largely listed as inhibitors; chicken DT40 Tdp1-/-;hTDP1 cells + 20 nM CPT, ATP luminescence, 48 h; 420,000 compounds, 12% hits; note: nearly all actives have a fitted effect of over 55% in size
#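 Chicken DT40 Tdp1-/- cells stably complemented with human TDP1 were seeded at 400 cells/well in medium containing 20 nM camptothecin, exposed to pin-transferred compounds, and grown at 37 °C for at least 48 hr. Viability was read as ATP luminescence.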
# KB-V1 MDR tox: kills drug-selected multidrug resistant KB-V1 cells. Potency, µM (top dose mostly 46.1 µM), actives largely listed as cytotoxic. KB-V1 MDR cells viability, CellTiter-Glo, 72 h. 400,000 compounds, 3.4% hits. AID 1347076; note: nearly all actives have a fitted effect of over 60% in size
#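 KB-V1 cells (P-gp-expressing MDR subline of KB-3-1) in phenol-red-free DMEM with 10% FBS were exposed to library compounds over a concentration series for 72 h at 37 degrees C. Viability read by CellTiter-Glo luminescence; concentration-effect curves fitted after normalization.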
# KB-3-1 cytotox: KB-3-1 parental cell cytotoxicity; KB-3-1 viability, CellTiter-Glo ATP luminescence, 72 h; Potency, µM (titrated, usually from 46.1 µM), hits mostly cytotoxic; 400,000 compounds, 1.4% hits; note: nearly all actives have a fitted effect of over 60% in size
#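 Viability of parental KB-3-1 cells, measured by CellTiter-Glo luminescence, followed a 72 h incubation at 37 °C with pinned compounds in phenol-red-free DMEM containing 10% FBS.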
# TDP1 cell noCPT: qHTS for Inhibitors of human tyrosyl-DNA phosphodiesterase 1 (TDP1): qHTS in cells in absence of CPT; DT40 Tdp1-/- hTDP1 cells, no CPT, ATP luminescence, 48 h; Potency, µM (highest dose often 46.2 µM), without a hit: at the top dose activity change, negative = growth inhibition, actives largely listed as inhibitors; 420,000 compounds, 15% hits; note: nearly all actives have a fitted effect of over 55% in size
#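 Readout: luminescence from CellTiter-Glo after 30 min in the dark at RT. Cells: DT40 Tdp1-/- with stable hTDP1, 400/well. Exposure: compounds alone, ≥48 hr, 37 °C.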
# The depositor's hits bear a star; i = inactive; ? = inconclusive; · = no result shown. In the library only some 19% were active in any assay of this set; here they are far more common. Calls come from the whole dose curve; as a rule, active = well fitted curve in the direction sought with a large enough effect; inconclusive = small, poorly fitted or top-dose-only effect, or another doubt; inactive = no such curve, though single readings can be large; an effect the other way counts as inactive or inconclusive. Unless noted, % is set by controls: 0 for no effect and ±100 for the full control effect; potency is the fitted concentration of half-maximal effect.
SMILES,HT1080-NT tox,HT1080 IDH1KD tx,TDP1 cell CPT,KB-V1 MDR tox,KB-3-1 cytotox,TDP1 cell noCPT
CC1=C(n2nnc([N+](=O)[O-])n2)C(c2cccnc2)C(C#N)=C(N)O1 (centres undefined),3%,-21%,9.2µM*,i,i,?
CCC(CC)c1nn2c(=O)cc(COc3ccc(NC(=O)c4ccccc4Cl)cc3)nc2s1,·,·,?,?,i,2.3µM*
CC1(C(=O)NS(=O)(=O)Cc2ccccc2C(F)(F)F)CCN1C(=O)Cc1ccsc1 (centres undefined),7%,7%,?,i,i,?
COc1ccc(-c2c(-c3ccccc3OC)sc3ccccc23)cc1C=O,?,?,?,i,i,18µM*
COCCNC(=O)Cn1cc(S(=O)(=O)Cc2ccccc2Cl)c2ccccc21,·,·,-23%,i,i,-12%
CCCCN(Cc1nc2ccccc2c(=O)[nH]1)C(=O)COc1ccc(F)cc1Cl,-17%,-7%,18µM*,i,i,15µM*
Cc1occc1-c1nnc(SCC(=O)Nc2ccccc2)n1C(C)c1ccccc1 (centres undefined),-13%,-1%,?,?,?,?
O=C(Nc1ccccc1Cl)ON=C1c2ccccc2-c2ccccc21,-14%,-30%,?,i,i,?
O=C(Cc1ccccc1Cl)Nc1cccnc1,8%,11%,-18%,i,i,12%
O=c1[nH]c2cc3c(cc2cc1CN(Cc1nnnn1C1CCCC1)C1CCCC1)OCCO3,1%,-26%,16µM*,i,23µM*,26µM*
O=S(=O)(Nc1ccc(Cc2ccncc2)cc1)c1ccc(Br)s1,?,-4%,-26%,15µM*,?,?
Cc1ccc(N(CC(=O)N2CCN(c3cc(C)ccc3C)CC2)S(=O)(=O)c2c(C)nn(C)c2C)cc1,·,·,21µM*,?,?,16µM*
CN=c1nc(-c2ccccc2)n(-c2ccccc2)s1,22%,5%,4.6µM*,i,i,6.5µM*
NCCc1ccc(O)c(O)c1,-23%,-26%,5.2µM*,i,i,4.6µM*
C/C(CC(=O)Nc1ccccn1)=N\NC(=O)c1cnccn1,1%,6%,-2%,?,i,4%
CC(C)n1nccc1NC(=O)Nc1ccccc1,24%,10%,-19%,i,i,?
O=C(Nc1ccc(Cl)cc1)N(Cc1nc2ccccc2c(=O)[nH]1)Cc1cccs1,-12%,-18%,?,?,i,21µM*
CCOc1ccccc1NC(=O)CN(c1ccc(OC)cc1)S(=O)(=O)c1c(C)noc1C,5.2µM*,5.2µM*,2.9µM*,2.6µM*,5.8µM*,3.3µM*
Cc1cccc(NC(=S)NCCc2c[nH]c3ccccc23)c1,-15%,-20%,?,?,i,?
O=C(Nc1c2c(nn1-c1ccccc1)CS(=O)C2)c1ccco1 (centres undefined),-3%,6%,0%,i,i,0%
Cc1ccc(C2CC2c2n[nH]c(=S)n2-c2cccc(C)c2)cc1 (centres undefined),-17%,?,?,?,i,16µM*
COc1ccc(CN(C(=O)CSc2nnc(-c3c[nH]c4ccccc34)o2)c2ccc(F)cc2)cc1OC,?,?,8.2µM*,15µM*,?,9.2µM*
Cc1c(Cl)cccc1NC(=O)Cn1c(=O)n(Cc2ccco2)c(=O)c2sc3ccccc3c21,·,·,?,i,i,?
CC(=O)Nc1ccc(NC(=O)C2CCN(C(=O)c3cccs3)CC2)cc1,6%,-10%,23µM*,i,i,-11%
O=C(Nc1ccc(N2CCN(C(=O)c3ccc(Cl)cc3)CC2)cc1)c1ccc(Br)o1,-1%,-14%,?,i,i,?
SMILES,HT1080-NT tox,HT1080 IDH1KD tx,TDP1 cell CPT,KB-V1 MDR tox,KB-3-1 cytotox,TDP1 cell noCPT
COc1cc(NS(=O)(=O)c2ccc(-c3cc(C)no3)cc2)cc(OC)c1,·,·,1.8µM*,·,·,2.1µM*
Clc1ccccc1-c1cncnc1NCCN1CCOCC1,·,·,3.3µM*,·,·,3.7µM*
COc1ccc(C(=O)N2CCCC(c3cc(C(=O)Nc4ccccc4)no3)C2)cc1 (centres undefined),4%,-7%,-6%,i,i,?
Cc1cc(C)cc(OCC(=O)Nc2nc(-c3cccnc3)cs2)c1,1%,7%,15µM*,i,i,9.2µM*
COc1ccc(-c2nc3cc(C)c(Br)c(C)n3c2CC(C)(C)C)cc1OC,-17%,?,-12%,i,i,-26%
Cc1noc(C)c1C(=O)N1CCC2(CCN(Cc3cc(C(F)(F)F)cc(C(F)(F)F)c3)CC2)CC1,·,·,?,·,·,23µM*
O=C(O)CCC(=O)Nc1sc2c(c1C(=O)Nc1ccccc1)CCCCC2,21µM*,?,-23%,i,?,-3%
COc1cc(=O)[nH]c(SCC(=O)Nc2nc3c(s2)CCCC3)n1,4%,3%,23µM*,i,i,?
COc1cc(OC)cc(C(=O)NCc2ccc(-n3cccc3)cc2)c1,-19%,?,18µM*,?,?,?
NCCSc1c(-c2ccc(Cl)cc2)[nH]c2ccccc12,2%,0%,?,i,i,?
COc1cccc(C(=O)Nc2ccccc2C(=O)OCc2cc(=O)n3nc(C4CC4)sc3n2)c1,·,·,4%,i,i,-2%
Nc1sc(-c2ccccc2)cc1C(=O)NCCc1ccc(Cl)cc1,-15%,-10%,23µM*,?,i,16µM*
O=C(CCNC(=O)C1CCN(S(=O)(=O)c2ccccc2)CC1)NCc1ccncc1,4%,6%,-5%,i,?,0%
CCOc1c(OC(C)=O)ccc(/C=C/c2ccc3cccc(OC)c3n2)c1[N+](=O)[O-],-19%,-25%,?,16µM*,i,16µM*
COc1cc2c(ccc3cc(OC)c(OC)c(O)c32)cc1O,?,?,7.3µM*,?,i,9.2µM*
